Compound activity from PubChem.
The list is not random: actives were taken first. Their share in the collection is about 21%.
DRD3 antagonist: antagonists of human D3 dopamine receptor; P35462; D3R cells, DiscoveRx beta-arrestin luminescence, antagonist mode; hits give low values; max response, negative = inhibition, %; 2.5% of 360,000 active; AID 652054; in the data active = max response below about -50%; inconclusive = no clear call, values can overlap the other calls
Target sequence (P35462 whole entry, looked up): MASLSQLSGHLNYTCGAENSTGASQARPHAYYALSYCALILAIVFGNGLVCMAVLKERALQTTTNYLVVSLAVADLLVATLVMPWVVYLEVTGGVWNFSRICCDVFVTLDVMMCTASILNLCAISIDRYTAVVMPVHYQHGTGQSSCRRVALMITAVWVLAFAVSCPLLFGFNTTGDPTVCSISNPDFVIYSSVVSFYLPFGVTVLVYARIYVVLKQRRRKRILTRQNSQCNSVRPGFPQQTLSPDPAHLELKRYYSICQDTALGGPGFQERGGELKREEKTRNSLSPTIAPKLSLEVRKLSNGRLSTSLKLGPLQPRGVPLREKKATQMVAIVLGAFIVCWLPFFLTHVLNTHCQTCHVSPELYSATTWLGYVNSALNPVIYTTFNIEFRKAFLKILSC
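Cells expressing the human receptor were seeded at 1500 cells/well, incubated overnight at 37 degrees C in 5% CO2, then exposed to library compounds with dopamine controls for 90 minutes at 37 degrees C before luminescent detection.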
DRD3 agonist: activates the human D3 dopamine receptor | D3R DiscoveRx beta-arrestin cells, luminescence, 90 min | max activation, % | 0.58% of 410,000 active | AID 652048; in the data active = max activation above about 30%
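Agonist-mode cell screen: cells plated at 1500/well and incubated overnight at 37 °C, then exposed to library compounds for 90 min at 37 °C. Detection reagent was added for 30–60 min at room temperature, and luminescence was read.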
TDP1 cell noCPT: qHTS for Inhibitors of human tyrosyl-DNA phosphodiesterase 1 (TDP1): qHTS in cells in absence of CPT; DT40 Tdp1-/- hTDP1 cells, no CPT, ATP luminescence, 48 h; Potency, µM (series often up to 46.2 µM), usual class: inhibitors; 15% of 420,000 active; AID 686978, 2013; note: nearly all actives have a fitted effect of over 55% in size
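Camptothecin absent (DMSO only). Human TDP1-complemented DT40 knockout cells, 400 cells/well, 37 °C for minimum 48 hr; ATP measured via CellTiter-Glo, 30 min dark incubation, luminescence.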
ClpP mod: qHTS Assay for Activators of ClpP. ATP-dependent Clp protease proteolytic subunit (Bacillus subtilis (strain 168)), P80244. purified B. subtilis ClpP, FRET peptide cleavage, 20 min. Potency, µM (doses to about 57.5 µM). 1.9% of 340,000 active; active = well fitted falling curve with a large enough effect; inconclusive = small, poorly fitted or top-dose-only effect; inactive = no such curve, though single readings can be large or run the other way; note: the source files actives as falling curves though it sought activators and does not explain the sign; nearly all actives have a fitted effect of over 65% in size
Target sequence (P80244 whole entry, looked up): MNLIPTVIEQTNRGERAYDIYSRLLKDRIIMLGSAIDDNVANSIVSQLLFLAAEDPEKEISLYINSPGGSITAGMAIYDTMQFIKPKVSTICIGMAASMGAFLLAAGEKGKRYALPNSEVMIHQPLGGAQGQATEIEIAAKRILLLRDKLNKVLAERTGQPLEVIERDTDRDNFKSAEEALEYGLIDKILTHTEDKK
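Buffer: 100 mM Tris/HCl pH8, 100 mM KCl, 0.05% low protease BSA, 2.5% glycerol, 0.01% Tween-20. ClpP 10 microg/mL final; 20 min RT; delta FRET normalized to ADEP and DMSO controls.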
IL-1B inflam inh: inhibitors of inflammasome signaling (IL-1 beta secretion); THP-1 LPS/ATP IL-1B secretion, AlphaLISA, 16 h; hits give low values; activity change, % at 57.5 µM; 4.7% of 360,000 active; AID 743279; in the data active = activity change below about -50%; inconclusive = mostly about -30% to -49%
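THP-1 cells pretreated 1 hr with compounds (up to 57.5 uM final), then stimulated with LPS (250 ng/mL final) plus ATP (1.25 mM final); secreted IL-1B measured by AlphaLISA after 16 hr, decreased signal indicating inhibition.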
TDP1 cell CPT: DT40-hTDP1 cell growth loss with CPT. chicken DT40 Tdp1-/-;hTDP1 cells + 20 nM CPT, ATP luminescence, 48 h. Potency, µM (doses to about 46.2 µM), hits mostly inhibitors. 12% of 420,000 active; note: nearly all actives have a fitted effect of over 55% in size
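Chicken DT40 Tdp1-/- cells stably complemented with human TDP1 were seeded at 400 cells/well in medium containing 20 nM camptothecin, exposed to pin-transferred compounds, and grown at 37 °C for at least 48 hr. Viability was read as ATP luminescence.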
A number is an active result; n = inactive; u = inconclusive; x = not tested or not shown; [ ] = remark or other dose. Unless noted, calls come from the whole dose curve; as a rule, active = well fitted inhibition curve with a large enough effect; inconclusive = small, poorly fitted or top-dose-only effect; inactive = flat fitted curve, though single readings scatter.

SMILES | DRD3 antagonist | DRD3 agonist | TDP1 cell noCPT | ClpP mod | IL-1B inflam inh | TDP1 cell CPT
Cc1sc2nc(CN(CCc3ccccc3)C(=O)c3ccco3)[nH]c(=O)c2c1C | n | n | n | n | n | u
COc1ccc(CNC(=O)C2(CC3CC(c4ccccc4)=NO3)CCN(C(=O)CCCCCBr)CC2)cc1 (stereo not drawn) | u | n | u | n | n | 9.2µM
CCCn1c(SCC(=O)Nc2cc(C)on2)n[nH]c1=O | n | n | n | n | n | n
CC(C)(C)OC(=O)N1CCC(c2c(C(=O)NCCN3CCOCC3)cnn2-c2cccc(Cl)c2)CC1 | x | n | u | n | x | u
O=C(Nc1ccc(Cl)cc1)C1CCCN(C2=NS(=O)(=O)c3ccccc32)C1 (stereo not drawn) | n | n | u | n | n | u
Cc1cccc(N2CCN(C(=O)CS(=O)(=O)Cc3nc(-c4ccccc4C)oc3C)CC2C)c1 (stereo not drawn) | x | n | u | u | x | 14.6µM
OC(c1ccccc1)c1nc(-c2cncnc2)cs1 (stereo not drawn) | n | n | n | n | n | n
CC1CN(C(=O)c2cc(S(=O)(=O)N3CCN(c4ccccc4)CC3)ccc2Cl)CC(C)O1 (stereo not drawn) | n | n | 2.06µM | n | n | 3.66µM
COc1cc(C(=O)NCc2ccc3c(c2)CCN3C(=O)c2ccc(Cl)cc2)cc(OC)c1OC | x | n | 15µM | n | x | 23µM
COc1ccc2[nH]c(C(=O)N/N=C/c3ccc(OC)c(O)c3)cc2c1 | n | n | 1.3µM | x | n | 1.2µM
COCc1ccc(C(=O)N2CCCC(N3CCN(c4ccccc4C)CC3)C2)s1 (stereo not drawn) | n | n | u | n | n | 15µM
COc1ccc(C(CNC(=O)C(C)Oc2ccc(Br)cc2)N2CCCC2)cc1 (stereo not drawn) | -81 | n | u | n | u | u
CCCCNC(=O)C(=O)Nc1ccc2c(c1)N(S(=O)(=O)c1cccs1)CCC2 | n | n | 1.8µM | n | n | 2.6µM
C=CCN(CC=C)c1nc2ccccc2nc1C(C#N)C(=O)OCCOC (stereo not drawn) | n | n | u | n | u | 21µM
CCN(CC)CCC(=O)N1c2ccccc2CCc2ccc(NC(=O)OC)cc21 | n | n | n | n | -62 | n
O=C(c1ccc2ccccc2c1)c1cccc(F)c1C(=O)O | n | n | n | n | n | n
O=C(Cn1ncc(Cl)c(Cl)c1=O)NCC1CCCCC1 | n | n | 1.8µM | n | -103 | 2.6µM
C/C(=N\NC(=O)c1ccc(O)cc1)c1ccc(N2CCOCC2)cc1 | n | n | n | x | n | n
COc1ccc2c(c1)CCC1C2=NN(/C(C)=C\C(C)=O)C1c1ccc(F)cc1 (stereo not drawn) | n | n | u | n | n | 18µM
Cc1ccc(S(=O)(=O)Nc2ccccc2CNc2cccc(C)n2)cc1 | n | n | 16µM | n | n | u
COC(=O)c1ccc2nc(C3CCCCC3)c(Cc3ccc(OC)cc3C)n2c1 | n | n | u | n | n | u
COc1cc(/C=C(\C#N)c2nc3ccc(C)cc3[nH]2)ccc1OCc1ccc(C)cc1 | x | n | 8.2µM | n | x | 12µM
CC(C)(C)NC(=O)C1c2ccccc2OCC(=O)N1CCCN1CCOCC1 (stereo not drawn) | u | n | n | n | n | n
Cc1sc(NC(=S)NC(=O)CCc2ccccc2)c(C(N)=O)c1C | n | n | 0.18µM | 28µM | n | 0.21µM
Cc1ccc(C)c(N2CCN(CCCNC(=O)Cn3ncc4c([nH]c5ccccc54)c3=O)CC2)c1 | x | n | 21µM | n | x | 15µM
SMILES | DRD3 antagonist | DRD3 agonist | TDP1 cell noCPT | ClpP mod | IL-1B inflam inh | TDP1 cell CPT
CC1CCCCN1CCCNC(=O)C1CCN(c2nc3ccccc3o2)CC1 (stereo not drawn) | u | n | n | n | n | n
O=C(CN1C(=O)CCSc2ccccc21)Nc1ccccc1F | x | n | x | n | x | x
COc1ccc(Nc2ncnc3sccc23)c(OC)c1 | n | n | n | x | n | n
CC(C(=O)Nc1ccc(S(=O)(=O)N2CCOCC2)cc1)N1CCN(c2ccccn2)CC1 (stereo not drawn) | n | n | n | x | n | n
CCN(CC)S(=O)(=O)c1cccc(NC(=O)COC(=O)/C=C/c2cccs2)c1 | n | n | u | x | n | n
CN(C)c1ccc(CNC(=O)CCc2ccc(S(=O)(=O)N3CCCCCC3)cc2)cc1 | n | n | 15µM | x | -64 | u
CC(=O)N1CCc2c(sc3c2c(=O)n(-c2cc(Cl)ccc2C)c(=O)n3C)C1 | x | n | n | u | x | n
COc1ccc(-c2noc(CSc3nnc(-c4ccncc4)n3-c3ccc(C)c(C)c3)n2)cc1 | x | n | 13µM | n | x | 15µM
O=C1CCCN1CCCNc1nc2c(S(=O)(=O)c3ccccc3)nnn2c2ccc(Cl)cc12 | n | n | u | n | u | 21µM
Clc1ccc(C2=Nn3c(Cn4nnc5ccccc54)nnc3SC2)cc1 | n | n | n | n | -53 | n
COc1cccc(/C=N/NC(=O)c2c(C)nc3ccc(Cl)cn23)c1O | n | n | 1µM | x | n | 0.92µM
CCc1ccc(N2C(=O)CS(=O)(=O)C23C(=O)N(Cc2ccccc2F)c2ccccc23)cc1 (stereo not drawn) | x | n | u | n | x | u
COc1ccc(NC(=O)c2cc(-c3cc(F)ccc3OC)n[nH]2)cc1OC | n | n | 23µM | n | n | 21µM
O=C(CCn1c(=O)c2sccc2n(CC(=O)Nc2ccccc2)c1=O)NCc1ccccc1Cl | x | n | u | n | x | u
O=C(c1ccccc1F)N1CCN(CC2CC3C=CC2C3)CC1 (stereo not drawn) | u | n | n | n | n | n
Cn1cccc1/C=N\NC(=O)Cc1ccc(Br)c2ccccc12 | n | n | 10µM | n | n | 15µM
COc1ccc(S(=O)(=O)Nc2cccc3c2O[C@H](CN(C)CC2CCCCC2)[C@@H](C)CN([C@H](C)CO)C3=O)cc1 | n | n | n | n | n | n
CC(=O)Nc1ccc(-c2csc(Nc3cccc(C)n3)n2)cc1 | n | n | u | x | n | u
CCCC(=O)NC1=C(Cl)C(=O)c2ccccc2C1=O | -67.7 | n | 0.651µM | n | -100.9 | 0.651µM
COc1ccc(CC(=O)Nc2cccc(-c3nnc(-c4ccco4)o3)c2)cc1 | n | n | 7.3µM | n | n | 7.3µM
CO/N=C/C(=N\Nc1ccc(C)cc1)C(=O)c1ccc(OC)cc1 | n | n | 3.3µM | n | n | 4.1µM
CC1(C)Nc2cccc3c(N=Nc4ccc(N=Nc5ccccc5)c5ccccc45)ccc(c23)N1 | x | x | 11.2µM | n | x | u
CCCN(CCC)S(=O)(=O)c1ccc(C(=O)N2CCC(=O)c3ccccc32)cc1 | n | n | 23µM | n | n | u
COc1ccc(C(=O)COC(=O)CCN2C(=O)C3C4C=CC(C5CC45)C3C2=O)cc1 (stereo not drawn) | n | n | n | n | n | u
O=C(/C=C/c1c(F)cccc1Cl)NCc1ccco1 | n | n | n | 10µM | n | n
COC(=O)c1ccc(Cn2nnc3sc4c(c3c2=O)CCC(C)C4)cc1 (stereo not drawn) | x | n | u | n | x | u
CCc1cc(C(=O)NNC(=S)Nc2ccccc2C)cs1 | -97 | n | u | n | n | u
O=C(CSc1nnc(-c2ccc(F)cc2)o1)N1CCCC1 | n | n | n | x | n | n
